According to PubChem BioAssay (NCI):
The panel holds about 79,000 compounds, 15% with a hit somewhere; the sample as a whole holds those more often. Unmarked numbers belong to inactive results. The source made the active and inactive calls. Cut-off read from the data, not from the text of the source: active = growth inhibition above about 70%; inactive = the rest.

Key:
[1] = NCI Yeast Anticancer Drug Screen. Data for the rad50 strain (AID 155);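 note: 0% = growth of vehicle-only cultures of the same strain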; conditions: S. cerevisiae rad50 strain growth inhibition, hits give high values
How it was run: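 Vehicle-treated cultures provide the reference for the growth inhibition reported for compound-exposed, repair-deficient yeast.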

[2] = NCI Yeast Anticancer Drug Screen. Data for the mec2-1 strain (AID 157); conditions: S. cerevisiae mec2-1 strain, hits give high values
How it was run: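 Using mec2-1 yeast: add compound, measure growth, express inhibition versus vehicle-treated cultures.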

[3] = NCI Yeast Anticancer Drug Screen. Data for the sgs1 mgt1 strain (AID 161);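 note: 0% = growth of cultures given vehicle only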; conditions: S. cerevisiae sgs1 mgt1 strain, hits give high values
How it was run: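 This yeast growth screen uses a strain with defined DNA-repair lesions; compound-treated growth is compared with vehicle-treated growth.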

[4] = NCI Yeast Anticancer Drug Screen. Data for the cln2 rad14 strain (AID 165);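 note: 0% = growth equal to vehicle treated cultures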; conditions: S. cerevisiae cln2 rad14 strain, hits give high values
How it was run: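 Yeast strain cln2 rad14, bearing defects in cell cycle control and DNA repair, serves as the test system; values reflect growth inhibition compared with vehicle.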

[5] = NCI Yeast Anticancer Drug Screen. Data for the bub3 strain (AID 167); conditions: S. cerevisiae bub3 mutant strain, hits give high values
How it was run: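 Mutant yeast screening strain plus compound; vehicle-treated cultures serve as the 0% inhibition reference.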

[6] = NCI Yeast Anticancer Drug Screen. Data for the mlh1 rad18 strain (AID 175); conditions: S. cerevisiae mlh1 rad18 strain growth inhibition, hits give high values
How it was run: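 Steps: expose repair-defective yeast to compound; measure growth; express inhibition against vehicle-treated controls.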

[7] = at 5.0 µM (retest, dose inferred, filed as 0.5)
[8] = at 50.0 µM (retest, dose inferred, filed as 5.0)

Row | Compound | growth inhibition [1, 7] [%] | growth inhibition [1, 8] | growth inhibition ([1]; at 50.0 µM) | growth inhibition [2, 7] [%] | growth inhibition [2, 8] | growth inhibition ([2]; at 50.0 µM) | growth inhibition [3, 7] [%] | growth inhibition [3, 8] | growth inhibition ([3]; at 50.0 µM) | growth inhibition [4, 7] [%] | growth inhibition [4, 8] | growth inhibition ([4]; at 50.0 µM) | growth inhibition [5, 7] [%] | growth inhibition [5, 8] | growth inhibition ([5]; at 50.0 µM) | growth inhibition [6, 7] [%] | growth inhibition [6, 8] | growth inhibition ([6]; at 50.0 µM)
1 | O=C(N=Nc1c(O)[nH]c2ccccc12)C(O)(c1ccccc1)c1ccccc1 | 18 | 32% | -6.25% | 19 | 32% | -8.75% | 21 | 82% (active) | 80.7% (active) | 26 | 27% | 35.5% | 12 | 38% | 25.9% | 29 | 38% | 29.1%
2 | O=S(=O)(Nc1ccccn1)c1ccc(NCc2c3ccccc3nc3cc(Cl)ccc23)cc1 | 0 | 65% | 65.9% | 4 | 37% | 55.2% | -2 | 66% | 54.5% | 6 | 36% | 31.9% | 8 | 76% (active) | 34.8% | 3 | 52% | 71.8% (active)
3 | Nc1ccccc1N=Nc1c(S(=O)(=O)O)cc2cc(S(=O)(=O)O)cc(O)c2c1O | 17 | 23% | -24% | 3 | 5% | -10.9% | -3 | 11% | -27.6% | 34 | -10% | 27.9% | 17 | 12% | -33.5% | 5 | 7% | -33.9%
4 | CCN1CCC(O)(/C=C/c2ccccc2)C(C(=O)/C=C/c2ccccc2)C1 (configuration not stated) | 11 | 89% (active) | 97.7% (active) | 6 | 80% (active) | 98.2% (active) | 13 | 82% (active) | 97.8% (active) | 13 | 74% (active) | 85.1% (active) | 8 | 94% (active) | 98.9% (active) | 19 | 93% (active) | 96% (active)
5 | CC1=C(C(=O)Nc2cccc(C(F)(F)F)c2)C(c2ccccc2F)C(C(=O)Nc2cccc(C(F)(F)F)c2)=C(C)N1 | 46 | 46% | 78.4% (active) | 46 | 46% | 78.9% (active) | 29 | 29% | 85.9% (active) | 21 | 21% | 85.7% (active) | 37 | 37% | 85.2% (active) | 47 | 47% | 80.4% (active)
6 | COc1ccc(C(=O)O)c(-c2c(C(=O)O)ccc(OC)c2OC(C)=O)c1 | 3 | 1% | 16.5% | -5 | 9% | 3.05% | -18 | 7% | -3.85% | 2 | -2% | 63.7% | 0 | -5% | 73% (active) | 14 | 13% | 54.6%
7 | CC(C)C(Cl)CC/C(CBr)=C(\Cl)CCl (configuration not stated) | 28 | 89% (active) | 75% (active) | 29 | 92% (active) | 80.8% (active) | 27 | 99% (active) | 92.4% (active) | 24 | 96% (active) | 91.1% (active) | 23 | 98% (active) | 92.3% (active) | 28 | 97% (active) | 18.9%
8 | CC(/C=C/c1ccc(Cl)c(Cl)c1)=N\NC(N)=S | 37 | 69% | 61.2% | 31 | 73% (active) | 53.5% | 48 | 76% (active) | 82.9% (active) | 39 | 41% | 77.2% (active) | 29 | 82% (active) | 64.4% | 61 | 81% (active) | 80% (active)
9 | COC12C(COC(N)=O)C3=C(C(=O)C(C)=C(N)C3=O)N1CC1C2N1C(=O)/C=C/c1ccccc1 (configuration not stated) | 11 | 72% (active) | 73.7% (active) | 13 | 82% (active) | 70.7% (active) | 24 | 87% (active) | 85.7% (active) | 3 | 80% (active) | 75.7% (active) | 2 | 66% | 72.4% (active) | 27 | 90% (active) | 87% (active)
